# In PubChem BioAssay AID2797 (The Scripps Research Institute Molecular Screening Center, 2010):
# In all, about 320,000 compounds went through this assay and about 820 (0.26%) were called active.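 How the source made its calls: active means activation above the mean activation of all tested compounds plus 3 SD, per screening run (cut at about 20% in these data); inactive means the rest.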 Many of the other results were omitted from the sample, so actives are more common in it than they were.
# Molecular target: Vasopressin V1a receptor (Homo sapiens) (UniProt P37288)
# Test: agonists of human V1a receptor, primary screen, counter-screen for OXTR agonist project, fluorescence, CHO-V1R cells (AID 2797);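 further: signal is peak over basal fluorescence ratio across a 100 second FLIPR read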
# Conditions: Fluo-8 calcium fluorescence, agonist mode, at 3 µM, hits give high values, 0% DMSO, 100% 3 nM vasopressin
# Vasopressin V1a receptor (Homo sapiens), sequence (P37288 whole entry, looked up): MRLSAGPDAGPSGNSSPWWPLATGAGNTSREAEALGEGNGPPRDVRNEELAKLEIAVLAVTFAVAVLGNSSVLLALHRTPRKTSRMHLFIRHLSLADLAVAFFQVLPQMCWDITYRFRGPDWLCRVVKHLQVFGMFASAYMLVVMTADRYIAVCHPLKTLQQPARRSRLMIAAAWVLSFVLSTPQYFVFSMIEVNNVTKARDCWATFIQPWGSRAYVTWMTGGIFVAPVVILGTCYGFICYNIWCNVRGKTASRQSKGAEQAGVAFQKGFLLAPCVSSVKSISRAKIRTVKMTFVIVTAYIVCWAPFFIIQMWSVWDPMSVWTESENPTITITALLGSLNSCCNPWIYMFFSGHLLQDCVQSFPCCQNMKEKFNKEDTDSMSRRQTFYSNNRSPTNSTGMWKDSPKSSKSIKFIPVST
row,Structure (SMILES),activation
1,COc1cc(OC)c(N2CC(C(=O)Nc3cc(Cl)ccc3N3CCOCC3)CC2=O)cc1Cl (centres undefined),2.59% (inactive)
2,CCO[C@H]1OC(C(=O)N2CCCCCCC2)=C[C@@H](c2ccc(C(F)(F)F)cc2)[C@@H]1CCCO,-0.98% (inactive)
3,OCCN(Cc1ccccc1)Cc1ccc(Cl)cc1,0.58% (inactive)
4,Cc1cccn2c(=O)c(/C=C(\C#N)C(N)=O)c(N3CCCCCC3)nc12,-0.28% (inactive)
5,O=C(Cc1ccc(Cl)cc1)NC(=S)Nc1ccccc1O,47.5% (active)
6,O=C(CCc1[nH]c2ccccc2c1Sc1ccccc1)N(CCO)CCO,0.05% (inactive)
7,O=C(CN1CCCCCC1)Nc1ccc(S(=O)(=O)N2CCCCC2)cc1,0.94% (inactive)
8,CC(C)(C)S(=O)(=O)c1ccccc1-c1noc(-c2ccccc2)c1C(N)=O,0.13% (inactive)
9,CCN(CC)C(CNC(=O)CSc1nnnn1-c1cccc(F)c1)c1ccco1 (centres undefined),-0.26% (inactive)
10,Cc1nc(C(=O)NCc2ccccc2)sc1C1(C)CC(c2cccnc2)=NO1 (centres undefined),33.9% (active)
11,COc1ccc(C(=O)NC(=S)NNC(=O)c2c(-c3ccccc3)noc2C)cc1,70.5% (active)
12,Cc1onc(-c2ccccc2)c1C(=O)N=C(N)c1ccc(Cl)cc1,0.22% (inactive)
13,Cc1ccc(C(=O)NCCNC(=O)c2cnccn2)cc1,0.28% (inactive)
14,CCc1c(O)cc2n(c1=O)-c1ccccc1C2(C)C,1.27% (inactive)
15,Cc1cc(C(=O)CC#N)c(C)n1-c1c(C)n(C)n(-c2ccccc2)c1=O,1.66% (inactive)
16,COc1cc(OC)c(-n2c(C)cc(C=O)c2C)cc1Cl,-0.41% (inactive)
17,CCOP1(=O)C=C(C(C)(C)C)OC1c1ccc(F)cc1 (centres undefined),0.37% (inactive)
18,CCOC(=O)C1=C(NC(=S)NC(=O)c2ccccc2)c2ccccc2CC1(C)C,29.8% (active)
19,Cc1cc2nc3c(=O)n(Cc4ccccc4)c(=O)[nH]c3nc2cc1N,73.4% (active)
20,COc1ccc(CCNc2cc(C)nc3c(-c4ccc(Cl)cc4)c(C)nn23)cc1OC,-0.66% (inactive)
21,COc1ccc(C(=O)Nc2cc(C)ccc2NC(=O)COc2ccccc2)cc1,0.75% (inactive)
22,CCOC(=O)N1CCN(C(=O)CSc2nc(=O)n3cccc(C)c3n2)CC1,-0.26% (inactive)
23,Cc1ccc(NC(=O)CSc2nn3c(=O)c(C)nnc3s2)cc1Cl,0.31% (inactive)
24,CCOc1ccc(C2=CC(c3ccccc3)n3ncnc3N2)cc1 (centres undefined),0.49% (inactive)
25,COc1ccc(C2C(C#N)=C(N)N(c3ncn[nH]3)C3=C2C(=O)CCC3)cc1 (centres undefined),1.11% (inactive)

row,Structure (SMILES),activation
1,Cc1cc(NC(=O)CCC(=O)N(CC(=O)NCC2CCCO2)c2ccccc2)no1 (centres undefined),-0.14% (inactive)
2,COc1ccc(OC)c(NC(=O)COC(=O)Cc2ccsc2)c1,-0.12% (inactive)
3,COc1ccc(CCNC(=O)CSc2nc(-c3ccc(OC)c(OC)c3)ccc2C#N)cc1,-0.68% (inactive)
4,CCC(C)C(=O)Nc1cc([N+](=O)[O-])ccc1Cl (centres undefined),-0.34% (inactive)
5,COc1cc(NC(=O)COC(=O)c2cc(S(=O)(=O)N3CCOCC3)ccc2F)cc(OC)c1,1.44% (inactive)
6,Cc1cccc(CN2CCC(CNC(=O)Nc3ccc(F)c(Cl)c3)CC2)c1,26.4% (active)
7,O=C(C[n+]1ccc2c(c1)nnn2-c1ccccc1)c1ccc(Cl)cc1,-1.54% (inactive)
8,CCC(C)(C)C1CCC(=NNC(=O)c2ccc(Br)o2)CC1 (centres undefined),0.08% (inactive)
9,COc1cc(NS(=O)(=O)c2ccc(NC(=S)NC(=O)c3ccccc3)cc2)nc(OC)n1,-0.14% (inactive)
10,Oc1ccc2ccc3cccc[n+]3c2c1,49.5% (active)
11,O=C(c1ccc(Cl)cc1)c1ccc(OCC(O)CN2CCCCC2)cc1 (centres undefined),4.01% (inactive)
12,CC1CCCC(NC(=O)c2cc(S(=O)(=O)N3CCCCC3)ccc2Cl)C1C (centres undefined),-0.2% (inactive)
13,Cc1ccccc1NC(=O)NCC1CCN(Cc2cccc(Cl)c2)CC1,3.18% (inactive)
14,O=C(/C=C(O)/C=C/c1ccc(O)cc1)/C=C/c1ccc(O)cc1,76.2% (active)
15,CCC(Oc1ccccc1C)C(=O)Nc1ccc(S(=O)(=O)Nc2cc(C)on2)cc1 (centres undefined),-0.02% (inactive)
16,Cc1ccc(C(=O)NNC(=O)C(C)Oc2ccc3ccccc3c2)o1 (centres undefined),0.2% (inactive)
17,O=C(NCc1cccnc1)c1cc(S(=O)(=O)N2CCOCC2)c(Cl)cc1Cl,1.17% (inactive)
18,Cc1cc(N2C(=O)C(O)=C(C(=O)c3ccc(C)o3)C2c2ccc(OCc3ccccc3)cc2)no1 (centres undefined),0.41% (inactive)
19,CCOc1ccc(Cn2nnc(C(=O)NCc3ccccc3)c2N)cc1,27.1% (active)
20,COc1ccccc1C1=CC(=O)CCC1,-0.32% (inactive)
21,COC(=O)C1=C(C(=O)OC)C(c2cc([N+](=O)[O-])ccc2O)c2sc(=O)[nH]c2S1 (centres undefined),0.68% (inactive)
22,CN(C(=O)COC(=O)c1ccc(Br)o1)c1c(N)n(Cc2ccccc2)c(=O)[nH]c1=O,-0.45% (inactive)
23,CCC(C)NC(=O)N[C@@H](CCSC)C(=O)O (some centres undefined),0.54% (inactive)
24,CCC(C(=O)OCC(=O)Nc1ccc(C(=O)Nc2ccc(OC)cc2)cc1)c1ccccc1 (centres undefined),6.96% (inactive)
